This note sets out measurements from PubChem BioAssay (Tox21).

Results filed as inconclusive are left out. Values without a mark were called inactive. Calls of active or inactive are those of the source. Unless noted, calls follow the shape of the dose curve; as a rule, active = well fitted curve in the direction sought with a large enough effect in the repeat runs; inconclusive = weak or mixed curves; inactive = no such curve, though single readings can be large; an effect the other way counts as inactive or inconclusive.

Assay [1] can be described thus: qHTS assay to identify small molecule antagonists of the vitamin D receptor (VDR) signaling pathway - cell viability counter screen (AID 743225). Also: % is scaled to controls: 0 for no effect and ±100 for the full control effect; nearly all actives have a fitted effect of over 50% in size. The method in brief: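 VDR-bla HEK 293T cells, 4 h pre-incubation at 37C, then compound plus 1-alpha,25-dihydroxyvitamin D3 (3 nM final) for 16 h. After the beta-lactamase FRET read, CellTiter-Glo was added to the same wells; luminescence after 30 min at room temperature.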

The nature of assay [2]: qHTS assay to identify small molecule agonists of the NFkB signaling pathway (AID 1159509; active = well fitted curve in the direction sought with a large enough effect in the signal ratio in the repeat runs, not every such curve was filed as active; the % refers to the signal ratio; also: series mostly up to about 61 µM; % is scaled to controls: 0 for no effect and ±100 for the full control effect). The method in brief:
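Readout: FRET fluorescence, 405 nm excitation, 460/530 nm emission; beta-lactamase expression disrupts FRET. Cells: ME-180 stably carrying NF-kB-driven bla reporter. Compound exposure 5 hr, 37 C, 5% CO2.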
(In general: qHTS replaces the single test concentration by a dilution series.)

Assay [3] can be described thus: qHTS assay to identify small molecule agonists of the NFkB signaling pathway - cell viability counter screen (AID 1159515; calls by dose curve; also: series mostly up to about 61 µM; % is scaled to controls: 0 for no effect and ±100 for the full control effect; nearly all actives have a fitted effect of over 55% in size). The method in brief: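 Cells are seeded (2,000 NFkB-bla ME-180 per well), rested overnight, and dosed with DMSO-dissolved compounds for 5 hr at 37 C. Viability is then read by CellTiter-Glo luminescence after 30 min at room temperature.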
A short description of assay [4]: qHTS assay to identify small molecule agonists of the endoplasmic reticulum stress response signaling pathway (AID 1159516; active = well fitted activation curve with a large enough effect in the signal ratio in the repeat runs, not every such curve was filed as active; the % refers to the signal ratio; also: % is scaled to controls: 0 for no effect and ±100 for the full control effect). A digest of the protocol:
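Cells are seeded at 1,500 per well and incubated overnight. Compounds in DMSO are added for 5 hr at 37 C, then beta-lactamase FRET substrate for 2 hr at room temperature, and fluorescence at 460 and 530 nm is measured.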

Assay [5] can be described thus: qHTS assay to identify small molecule agonists of the endoplasmic reticulum stress response signaling pathway - cell viability counter screen (AID 1159517; calls by dose curve;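 also: HeLa cells carrying an ER stress response element beta-lactamase reporter; series mostly up to about 61 µM; % is scaled to controls: 0 for no effect and ±100 for the full control effect; nearly all actives have a fitted effect of over 50% in size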). The method in brief:
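After overnight attachment, ESRE-bla HeLa cells were treated with Tox21 library compounds for 5 hr. CellTiter-Glo luminescence, read 30 min post-addition at room temperature, reported viability.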

Assay [6] can be described thus: qHTS assay to identify small molecule antagonists of the retinoid-related orphan receptor gamma (ROR-gamma) signaling pathway - cell viability counter screen (AID 1159520). Also: % is scaled to controls: 0 for no effect and ±100 for the full control effect; nearly all actives have a fitted effect of over 50% in size. A digest of the protocol:
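Cytotoxicity was read from cellular ATP (CellTiter-Glo luminescence) after 16 hr at 37 C with 1 uM doxycycline induction. The inducer was added 2 hr after compound transfer to Tet-on ROR gamma CHO cells.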

For assay [7], the target named is Nuclear receptor ROR-gamma (Homo sapiens) (UniProt P51449). Put plainly: qHTS assay to identify small molecule antagonists of the retinoid-related orphan receptor gamma (ROR-gamma) signaling pathway (AID 1159521;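 also: CHO cells with doxycycline inducible ROR-gamma driving an RORE luciferase reporter; top concentration of the series differs between compounds; % is scaled to controls: 0 for no effect and ±100 for the full control effect; nearly all actives have a fitted effect of over 50% in size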). The method in brief:
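Tet-on RORγ CHO cells carrying a ROR response element–luciferase reporter were pretreated with compounds for 2 h, then induced with 1 uM (final) doxycycline hyclate for 16 h at 37 C. Antagonism was read as decreased ONE-Glo luminescence.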

Assay [8] can be described thus: qHTS assay to identify small molecule agonists of the AP-1 signaling pathway - cell viability counter screen (AID 1159525; calls by dose curve; also: nearly all actives have a fitted effect of over 55% in size). The method in brief: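 Intracellular ATP by Cell Titer Glo luminescence (30 min, RT) in the same ME-180 AP-1-bla wells after the 5 h compound exposure at 37 °C. Normalised to tetra n-octyl ammonium bromide and DMSO controls.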
Assay [9] in a line: qHTS assay to identify small molecule agonists of the AP-1 signaling pathway (AID 1159526; calls by dose curve; also: % is scaled to controls: 0 for no effect and ±100 for the full control effect).
A short description of assay [10]: qHTS assay to identify small molecule agonists of the RXR signaling pathway - cell viability counter screen (AID 1159529). The method in brief: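 RXR-alpha-UAS-bla HEK 293T cells in medium with 2% charcoal-stripped FBS were preincubated 5 hr, then exposed to compounds for 16 hr at 37 C. Viability was read as CellTiter-Glo luminescence after 30 min at room temperature.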

Assay [11] is described as follows: qHTS assay to identify small molecule antagonists of the retinoid acid receptor (RAR) signaling pathway - cell viability counter screen (AID 1159551). Also: % is scaled to controls: 0 for no effect and ±100 for the full control effect; nearly all actives have a fitted effect of over 35% in size. A digest of the protocol:
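Cells (C3RL4) are plated, incubated overnight, dosed with compound in DMSO, then given retinol at 1 uM final. After 6 h at 37 C, CellTiter-Glo is added and luminescence read following 30 min at room temperature.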

The nature of assay [12]: qHTS assay to identify small molecule antagonists of the retinoic acid receptor (RAR) signaling pathway (AID 1159552). A digest of the protocol:
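RARE-luc C3RL4 cells; cpds + 1 uM (final) retinol, 6 hr, 37 C/5% CO2; luciferase reagent, 30 min RT, luminescence readout. Inhibitors of retinol-driven signal scored.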

Assay [13] is described as follows: qHTS assay to identify small molecule agonists of the retinoic acid receptor (RAR) signaling pathway (AID 1159553). Also: potency is read from the fitted curve at half-maximal effect. As to activation: % is scaled to controls: 0 for no effect and ±100 for the full control effect. The method in brief:
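Seed C3RL4 reporter cells at 1,000 per well and incubate overnight at 37 C. Add compounds in DMSO, incubate 6 hr. Add luciferase reagent, wait 30 min at room temperature, read luminescence.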

Consider `Cc1ccccc1CCO`, for which the compound was called inactive in [1], in assay [2], in assay [3], in assay [4], in [5] and in assay [8]. Also, the compound was classed as inactive in assay [11] and in [12]. Further, the Potency entry in assay [6], in [7], in assay [9], in assay [10] and in assay [13] was “inactive” in each case.

In the case of `c1ccc(-c2ccc(-c3ccccc3)cc2)cc1`, the outcome in [1], in [2], in assay [3], in assay [4] and in assay [5] was inactive. Further, the activity, negative = cytotoxicity in assay [6] is 4.58% [at 19 µM]. In [7], the activity change, negative = inhibition was 98.3% [at 19 µM]. The viability change, negative = cytotoxic in assay [8] was 1.74% [at 15.8 µM]. Further, the activation in [9] is -13.1% [at 15.8 µM]. In addition, the activity change, negative = cytotoxicity in assay [10] was 4.66% [at 15.8 µM]; in assay [11] it was 4.6% [at 19 µM]. Further, the activity, negative = inhibition in [12] is 100% [at 19 µM]. In assay [13], the Potency is 0.996 µM (active).

On to `Cc1ccc2ccccc2c1[N+](=O)[O-]`, for which the outcome in assay [1], in [2], in assay [3], in assay [4], in assay [5] and in assay [8] was inactive. The compound was called inactive in [11] and in assay [12]. Further, the Potency entry in [6], in [7], in [9], in [10] and in assay [13] was “inactive” each time.

As to `CCCCCCCCCC(C)C=O` (stereo not given), the call in assay [2], in assay [3], in assay [4], in assay [5], in [8] and in assay [11] was inactive. Moreover, the result in assay [12] was inactive. Further, the Potency result in [6], in assay [7], in [9] and in [10] was “inactive” each time.

In the case of `O=C(N[C@@H](Cc1ccccc1)[C@@H](O)C(=O)N1C[C@@H](O)[C@@H](O)C1)c1cc2cc(Cl)ccc2[nH]1`, the call in [1], in assay [2], in assay [3], in assay [4], in assay [5] and in assay [8] was inactive. The call in [11] and in assay [12] was inactive. For the same compound, the Potency entry in assay [6], in assay [7], in [9], in assay [10] and in assay [13] was “inactive” throughout.

In the case of `CS(C)=O`, the compound was classed as inactive in assay [1], in [2], in assay [3], in assay [4], in [5] and in [8]. Also, the outcome in [11] and in [12] was inactive. Also, the Potency entry in assay [6], in assay [7], in assay [9], in assay [10] and in assay [13] was “inactive” each time.

As to `C=C(C)C(=O)OCCCCCCCCCCOC(=O)C(=C)C`, the compound was classed as inactive in assay [1], in [2], in [3], in [4], in [5] and in assay [8]. Besides, the result in [11] and in [12] was inactive. Moreover, the Potency entry in [6], in [7], in assay [9] and in [10] was “inactive” in each case.

With `CC(C(=O)O)c1ccc(/C=C2\CCCCC2=O)cc1` (stereo not given), the compound was called inactive in assay [1], in assay [2], in [3], in assay [4], in assay [5] and in [8]. Further, the call in assay [11] and in assay [12] was inactive. Besides, the Potency result in assay [6], in assay [7], in [9] and in assay [10] was “inactive” each time. Besides, in assay [13], the Potency is 15 µM (active).

`O=C(O)c1cc(C(=O)O)c(C(=O)O)cc1C(=O)O`: the outcome in assay [1], in assay [2], in assay [3], in [4], in [5] and in assay [8] was inactive. For the same compound, the result in assay [11] and in assay [12] was inactive. Besides, the Potency entry in assay [6], in [7], in assay [9] and in [10] was “inactive” each time.

In the case of `O=C(c1ccc(Cl)cc1)c1ccc(Cl)cc1`, the outcome in [1], in assay [2], in [3], in [4], in assay [5] and in assay [8] was inactive. In addition, the compound was classed as inactive in assay [11] and in [12]. Also, the Potency entry in assay [6], in assay [7], in assay [9], in assay [10] and in assay [13] was “inactive” throughout.

As to `O=C(O)c1cc(C(=O)O)cc([N+](=O)[O-])c1`, the compound was called inactive in assay [1], in assay [2], in assay [3], in [4], in assay [5] and in assay [8]. The compound was called inactive in assay [11] and in assay [12]. Also, the Potency entry in assay [6], in assay [7], in assay [9], in assay [10] and in [13] was “inactive” each time.

Turning to `CC[C@H](NC(C)C)[C@H](O)c1ccc(O)c2[nH]c(=O)ccc12`, the compound was called inactive in assay [1], in assay [2], in [3], in assay [4], in assay [5] and in assay [8]. Moreover, the outcome in assay [11] and in assay [12] was inactive. The Potency result in [6], in assay [7], in assay [9] and in assay [10] was “inactive” in each case.

On to `Cc1c(-c2cccnc2)c2ccccc2n1CCCCC(=O)O`, for which the result in [1], in assay [2], in assay [3], in assay [4], in [5] and in assay [8] was inactive. Moreover, the call in [11] and in assay [12] was inactive. Also, the Potency entry in assay [6], in [7], in [9] and in assay [10] was “inactive” each time. For the same compound, the Potency in [13] was 43.3 µM (active).

Consider `NC(=O)c1cc[n+](CC2=C(C(=O)[O-])N3C(=O)[C@@H](NC(=O)Cc4cccs4)[C@H]3SC2)cc1`, for which the result in assay [2], in [3], in assay [4], in assay [5], in [8] and in assay [11] was inactive. The compound was called inactive in assay [12]. Moreover, the Potency entry in [6], in assay [7], in [9], in assay [10] and in assay [13] was “inactive” in each case.

Regarding `CCCOC(C)=O`, the call in assay [1], in [2], in assay [3], in [4], in assay [5] and in assay [8] was inactive. In addition, the result in assay [11] and in assay [12] was inactive. The Potency result in assay [6], in assay [7], in [9], in [10] and in assay [13] was “inactive” each time.

`O=c1[nH]nc(-c2ccc([N+](=O)[O-])o2)o1`: the call in [1], in assay [2], in [3], in assay [4], in [5] and in [8] was inactive. Besides, the outcome in assay [11] and in assay [12] was inactive. Also, the Potency result in [6], in assay [7], in [9] and in assay [10] was “inactive” in each case.

Regarding `C[C@H](N)C(=O)N[C@@H](C)C(=O)NC1[C@H]2CN(c3nc4c(cc3F)c(=O)c(C(=O)O)cn4-c3ccc(F)cc3F)C[C@@H]12` (stereo not given in full), the compound was called inactive in assay [1], in assay [2], in [3], in [4], in assay [5] and in assay [8]. Also, the compound was called inactive in assay [11] and in assay [12]. Moreover, the Potency entry in [6], in assay [7], in [9] and in assay [10] was “inactive” throughout.

`COC(=O)/C=C/C(C)=C\C=C\C(C)=C\C=C\C=C(C)\C=C\C=C(C)\C=C\C(=O)O`: the call in assay [1], in assay [2], in assay [3], in assay [4], in assay [5] and in assay [8] was inactive. Moreover, the result in assay [11] and in [12] was inactive. The Potency entry in assay [6], in [7], in assay [9] and in [10] was “inactive” throughout. Further, the Potency in assay [13] was 61.1 µM (active).

Take `CC(C)(Cc1c[nH]c2ccccc12)NCC(O)COc1ccccc1C#N` (stereo not given): the compound was called inactive in assay [2], in assay [3], in assay [4], in assay [5], in assay [8] and in assay [11]. In addition, the Potency entry in assay [6], in assay [7], in [9], in assay [10] and in assay [13] was “inactive” in each case.

As to `O=C1c2ccccc2C(=O)c2c1ccc(O)c2O`, the outcome in [1], in assay [2], in assay [3], in [4], in [5] and in [8] was inactive. Also, the result in assay [11] and in [12] was inactive. Besides, the Potency entry in [6], in [7], in [9], in [10] and in assay [13] was “inactive” in each case.
